The source of these data is PubChem BioAssay (NCI).

Compounds without any hit were thinned out: in the full panel of roughly 83,000, 20% have a hit.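 Results are percent growth after 48 hours of single-concentration exposure. 100 means growth as in untreated cells, lower positive values show inhibition; negative values down to -100 show cell death.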 The source made the active and inactive calls. The calls were made as follows: active = growth percent below 10; inactive = the rest.

Among the test systems are DU-145 prostate; MALME-3M melanoma; MDA-MB-231 breast; RXF 393 renal; SF-268 CNS; SF-295 CNS; SF-539 CNS; UACC-257 melanoma; M14 melanoma.
Holding throughout (assay): NCI-60 one-dose screen, 48 h (100 = growth as untreated, 0 = no growth, -100 = all killed)
Holding throughout (conditions): 10 µM unless noted

Consider `Cc1cc2c(c(C)c1Cl)C(=O)/C(=C/c1ccc(O)c(O)c1)O2`, for which the growth was 109% (inactive) with DU-145 prostate; 111% (inactive) with MALME-3M melanoma; 91.3% (inactive) in the experiment with MDA-MB-231 breast; 113% (inactive) in the experiment with RXF 393 renal; 108% (inactive) in the experiment on SF-268 CNS; 103% (inactive) in the experiment with SF-295 CNS. Besides, the growth with SF-539 CNS was 100% (inactive); in the experiment with UACC-257 melanoma, 97.7% (inactive); with M14 melanoma it was 95.2% (inactive).
For the compound `COc1cc2c(c(OC)c1OC)-c1ccc(NNC(=S)N(Cc3cccc(C[N+](Cc4cccc(CNC56CC7CC(CC(C7)C5)C6)c4)(Cc4cccc(CNC56CC7CC(CC(C7)C5)C6)c4)Cc4cccc(CN(C(=S)NNc5ccc6c(cc5=O)[C@@H](NC(C)=O)CCc5cc(OC)c(OC)c(OC)c5-6)C56CC7CC(CC(C7)C5)C6)c4)c3)C34CC5CC(CC(C5)C3)C4)c(=O)cc1[C@@H](NC(C)=O)CC2` (some centres not stated), the growth in the experiment on DU-145 prostate is 21.3% (inactive); in the experiment with MALME-3M melanoma, -48.1% (active); with MDA-MB-231 breast it was -26.3% (active); in the experiment on RXF 393 renal, 20.2% (inactive); in the experiment on SF-268 CNS, 18.3% (inactive); in the experiment on SF-295 CNS, 20.3% (inactive). For the same compound, the growth in the experiment with SF-539 CNS was 0.867% (active); with UACC-257 melanoma, 43.1% (inactive); in the experiment on M14 melanoma, -53.4% (active).
Regarding `CCCN1[C@@H]2CC[C@H]1/C(=C\c1ccc(OC)c(OC)c1)C(=O)/C2=C/c1ccc(OC)c(OC)c1`, the growth with DU-145 prostate is 59.7% (inactive); in the experiment on MALME-3M melanoma, 83.9% (inactive); in the experiment with MDA-MB-231 breast, 56.3% (inactive); in the experiment on RXF 393 renal, 58.3% (inactive); with SF-268 CNS, 59.2% (inactive); in the experiment on SF-295 CNS, 30.9% (inactive). For the same compound, the growth is 59.4% (inactive) with SF-539 CNS, 42.1% (inactive) in the experiment with UACC-257 melanoma and 43.1% (inactive) in the experiment with M14 melanoma.
As to `Cc1ccc(-c2nc3ccccn3c2/C=C2/C(=O)Nc3cc(Cl)ccc32)cc1`, the growth in the experiment with DU-145 prostate is 65.5% (inactive); in the experiment with MALME-3M melanoma, 76.1% (inactive); with MDA-MB-231 breast it was 76% (inactive); in the experiment on RXF 393 renal it was 77.8% (inactive); in the experiment on SF-268 CNS, 63.3% (inactive); with SF-295 CNS, 64.5% (inactive). The values for the growth with SF-539 CNS, with UACC-257 melanoma and in the experiment on M14 melanoma were 79.7% (inactive), 91.1% (inactive) and 80.4% (inactive), respectively.
On to `O=C1Nc2ccc(F)cc2/C1=C\c1c(-c2ccccc2)nc2ccccn12`, for which the growth with DU-145 prostate was 86.5% (inactive); in the experiment with MALME-3M melanoma it was 67.5% (inactive); in the experiment with MDA-MB-231 breast, 73.4% (inactive); in the experiment on RXF 393 renal it was 50.8% (inactive); in the experiment with SF-268 CNS, 79.5% (inactive); in the experiment on SF-295 CNS, 57% (inactive). Besides, the growth was 73.3% (inactive) with SF-539 CNS, 90.7% (inactive) in the experiment with UACC-257 melanoma and 48.7% (inactive) in the experiment with M14 melanoma.
`COc1ccc2c(c1)oc1c(C)c3c(c(C)c12)C(=O)N(N)C3=O`: the growth is 27.9% (inactive) with DU-145 prostate; -5.47% (active) in the experiment with MALME-3M melanoma; -4.83% (active) in the experiment on MDA-MB-231 breast; 28.5% (inactive) with RXF 393 renal; 39.8% (inactive) with SF-268 CNS; 12% (inactive) in the experiment with SF-295 CNS. In addition, the values for the growth in the experiment on SF-539 CNS, in the experiment on UACC-257 melanoma and in the experiment on M14 melanoma were -6.28% (active), 40.5% (inactive) and 13.9% (inactive), respectively.
Take `O=C1NN(C(=O)c2ccccc2)C(c2ccc(Cl)c(Cl)c2)=C/C1=C\c1ccc([N+](=O)[O-])cc1`: the growth in the experiment with DU-145 prostate is 108% (inactive); in the experiment with MALME-3M melanoma it was 88.3% (inactive); in the experiment on MDA-MB-231 breast, 80.4% (inactive); in the experiment with RXF 393 renal, 74.3% (inactive); with SF-268 CNS, 74.8% (inactive); with SF-295 CNS it was 88.5% (inactive). Further, the results for the growth in the experiment on SF-539 CNS, in the experiment with UACC-257 melanoma and in the experiment on M14 melanoma were 90.5% (inactive), 96.5% (inactive) and 41.8% (inactive), respectively.
As for `Cc1cc(Cl)nc(N(CCNc2ccnc3cc(Cl)ccc23)Cc2ccccn2)n1`, the growth in the experiment on DU-145 prostate is 73% (inactive); with MALME-3M melanoma, 100% (inactive); with MDA-MB-231 breast it was 57.2% (inactive); in the experiment with RXF 393 renal, 59.1% (inactive); with SF-268 CNS, 83.4% (inactive); in the experiment with SF-295 CNS, 80.4% (inactive). Further, the figures for the growth in the experiment with SF-539 CNS, with UACC-257 melanoma and with M14 melanoma were 6.88% (active), 68.1% (inactive) and 62.5% (inactive), respectively.
`COc1ccc(-c2cnc3c(-c4cccc5cnccc45)cnn3c2)cc1`: the growth is 69.9% (inactive) in the experiment on DU-145 prostate; 45% (inactive) with MALME-3M melanoma; 37.8% (inactive) with MDA-MB-231 breast; 48.7% (inactive) in the experiment with RXF 393 renal; 92.7% (inactive) with SF-268 CNS; 62.5% (inactive) in the experiment on SF-295 CNS. Moreover, the figures for the growth in the experiment with SF-539 CNS, with UACC-257 melanoma and in the experiment with M14 melanoma were 2.09% (active), 88.7% (inactive) and 74.5% (inactive), respectively.
Consider `CC(c1ccccc1)C(C(=O)c1ccccc1)c1ccccc1` (configuration not stated), for which the growth in the experiment on DU-145 prostate is 105% (inactive); in the experiment with MALME-3M melanoma, 109% (inactive); in the experiment with MDA-MB-231 breast it was 71.6% (inactive); with RXF 393 renal, 90.6% (inactive); in the experiment with SF-268 CNS it was 94.2% (inactive); with SF-295 CNS, 91.8% (inactive). In addition, the growth with SF-539 CNS is 98.1% (inactive); with UACC-257 melanoma, 105% (inactive); in the experiment with M14 melanoma, 89.7% (inactive).
With `CC(=O)[C@@H]1CC[C@]2(C(N)=O)CC[C@]3(C)[C@H](CC[C@@H]4[C@@]5(C)CCCNC(C)(C)[C@@H]5CC[C@]43C)[C@@H]12`, the growth in the experiment with DU-145 prostate was 91.6% (inactive); in the experiment on MALME-3M melanoma it was 90% (inactive); with MDA-MB-231 breast, 106% (inactive); in the experiment on RXF 393 renal, 69.5% (inactive); in the experiment on SF-268 CNS, 80.2% (inactive); in the experiment with SF-295 CNS, 86.6% (inactive). Further, the growth with SF-539 CNS was 90.1% (inactive); in the experiment on UACC-257 melanoma it was 94.4% (inactive); in the experiment with M14 melanoma it was 77.5% (inactive).
As to `O=C(/C(=C/c1ccc([N+](=O)[O-])cc1)SCc1ccc(F)cc1)c1ccc(F)cc1`, the growth in the experiment with DU-145 prostate was 94.6% (inactive); in the experiment on MALME-3M melanoma, 88.8% (inactive); in the experiment with MDA-MB-231 breast, 76.1% (inactive); with RXF 393 renal, 97% (inactive); in the experiment with SF-268 CNS it was 80.8% (inactive); with SF-295 CNS, 93.2% (inactive). The growth in the experiment on SF-539 CNS was 105% (inactive); with UACC-257 melanoma it was 108% (inactive); in the experiment on M14 melanoma, 82.8% (inactive).
`CCN1C(=O)N(CC)C2Nn3c(s/c(=C\c4ccc(OC)cc4)c3=O)=NC21` (configuration not stated): the growth was 67.3% (inactive) in the experiment with DU-145 prostate; 54.1% (inactive) in the experiment on MALME-3M melanoma; 61.4% (inactive) in the experiment with MDA-MB-231 breast; 56.2% (inactive) with RXF 393 renal; 63.1% (inactive) in the experiment with SF-268 CNS; 44.1% (inactive) in the experiment with SF-295 CNS. Also, the growth is 42.9% (inactive) in the experiment with SF-539 CNS, 45% (inactive) in the experiment on UACC-257 melanoma and 39.8% (inactive) in the experiment on M14 melanoma.
On to `NS(=O)(=O)c1ccc(CCN2C(=O)C=CC2=O)cc1`, for which the growth is 109% (inactive) in the experiment on DU-145 prostate; 102% (inactive) in the experiment with MALME-3M melanoma; 104% (inactive) in the experiment on MDA-MB-231 breast; 111% (inactive) in the experiment on RXF 393 renal; 100% (inactive) in the experiment on SF-268 CNS; 102% (inactive) in the experiment on SF-295 CNS. In addition, the growth is 101% (inactive) in the experiment with SF-539 CNS, 101% (inactive) with UACC-257 melanoma and 107% (inactive) with M14 melanoma.
Consider `CC(=O)[C@@H]1CC[C@]2(CO)CC[C@]3(C)[C@H](CC[C@@H]4[C@@]5(C)CCCNC(C)(C)[C@@H]5CC[C@]43C)[C@@H]12`, for which the growth with DU-145 prostate is 101% (inactive); with MALME-3M melanoma, 92.9% (inactive); in the experiment on MDA-MB-231 breast it was 107% (inactive); with RXF 393 renal, 104% (inactive); in the experiment on SF-268 CNS, 91.2% (inactive); with SF-295 CNS it was 105% (inactive). In addition, the growth is 105% (inactive) in the experiment on SF-539 CNS, 123% (inactive) in the experiment with UACC-257 melanoma and 93.6% (inactive) in the experiment on M14 melanoma.
Consider `OCc1cnc2ccccc2c1NC1CCCCCC1`, for which the growth is 97.7% (inactive) in the experiment on DU-145 prostate; 102% (inactive) in the experiment on MALME-3M melanoma; 81.3% (inactive) in the experiment on MDA-MB-231 breast; 103% (inactive) with RXF 393 renal; 101% (inactive) with SF-268 CNS; 86.4% (inactive) with SF-295 CNS. Moreover, the growth with SF-539 CNS was 102% (inactive); in the experiment with UACC-257 melanoma, 94.5% (inactive); with M14 melanoma, 91.4% (inactive).
As to `COc1cc(CC(=O)n2ncc3ccc(N)cc32)cc(OC)c1OC`, the growth with DU-145 prostate was 105% (inactive); in the experiment on MALME-3M melanoma it was 85.7% (inactive); in the experiment on MDA-MB-231 breast, 79.2% (inactive); in the experiment on RXF 393 renal, 108% (inactive); with SF-268 CNS, 93.5% (inactive); in the experiment with SF-295 CNS, 91.3% (inactive). The growth in the experiment with SF-539 CNS was 88.4% (inactive); in the experiment on UACC-257 melanoma, 105% (inactive); in the experiment with M14 melanoma, 102% (inactive).
As to `O=C1Nc2cc(Cl)ccc2/C1=C\c1c(-c2ccc(F)cc2)nc2ccccn12`, the growth was -17.9% (active) with DU-145 prostate; 41.4% (inactive) with MALME-3M melanoma; 50.3% (inactive) in the experiment with MDA-MB-231 breast; -23.8% (active) in the experiment on RXF 393 renal; 20% (inactive) in the experiment on SF-268 CNS; -58.2% (active) in the experiment on SF-295 CNS. Also, the growth with SF-539 CNS is -26.4% (active); with UACC-257 melanoma, 68.7% (inactive); in the experiment on M14 melanoma, -10.8% (active).
